Reference: PubChem BioAssay (NCI)
This is part of a sample that, as a whole, favours compounds with a hit. Of some 83,000 tested, about 20% had one in any assay.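 Compound tested at a single concentration for 48 hours in 96-well plates; a percent growth value below 10 was scored as active.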 The source made the active and inactive calls.

These molecules were tested on NCI-H23 lung (assay: NCI-60 one-dose screen, 48 h (100 = growth as untreated, 0 = no growth, -100 = all killed)). Details: 10 µM unless noted.
`CN(C)C(=S)N=Nc1c(O)[nH]c2ccccc12` was tested, and the growth was 28.2% (inactive).
For `NC(N)=N/N=C(/c1ccccc1)c1ccc(F)cc1`, the growth was 3.78% (active).
For `CC(=O)c1cc2c(N)c(C(=O)Nc3cccc4ccccc34)sc2nc1C`, the growth was 34.6% (inactive).
For `O=c1ccccc(-c2ccc(Br)cc2)c1O`, the growth was 13.9% (inactive).
With `CCCCC(=O)OCC1OC(n2cnc3c(=S)nc[nH]c32)C(OC(=O)CCCC)C1OC(=O)CCCC` (stereo not drawn) the growth was 27.5% (inactive).
`CC/C=C\C[C@H]1C/C=C2/C(=O)C=C[C@H]2C/C=C\CCCC(=O)O1` was tested, and the growth was 39.4% (inactive).
In the case of `CCNc1ncnc2c1cnn2C1CCCO1` (stereo not drawn), the growth is reported as 118% (inactive).
With `C=C1C(=O)O[C@H]2[C@H]1CC/C(COC(=O)NCCc1ccc(OC)c(OC)c1)=C\CC[C@@]1(C)O[C@@H]21` the growth was 59.2% (inactive).
For `O=C(Cc1ccc(/C=C/C(=O)c2ncc[nH]2)cc1)Nc1ccc(F)cc1`, the growth was 24.2% (inactive).
For `Clc1ccc2c(NCCCNc3nc(-n4ccnc4)nc4ccccc34)ccnc2c1`, the growth was 96.1% (inactive).
In the case of `CCc1nc(N)nc(N)c1C#CC(C)c1ccc(-c2ccncc2)cc1Cl` (stereo not drawn), the growth is reported as 16.2% (inactive).
With `Cc1cc2c3ccccc3ccc2[n+]2ccccc12` the growth was 46.4% (inactive).
For `COc1ccc(SC2c3ccc(C)cc3Oc3nc(N)c(C#N)c(N)c32)cc1` (stereo not drawn), the growth was -43.8% (active).
In the case of `NC(=NC1C2CC3CC(C2)CC1C3)Nc1ccc(I)cc1` (stereo not drawn), the growth is reported as 15.4% (inactive).
In the case of `CC(=O)OCCC/C(=C/c1cc2ccccc2c2ccccc12)[N+](=O)[O-]`, the growth is reported as -76.5% (active).
For `COc1cc(C(=O)/C=C/c2cccnc2Nc2ccc(Cl)cc2)cc(OC)c1OC`, the growth was -17.5% (active).
In the case of `CCOc1ccc(-n2nc(C(=O)Nc3cc(OC)c(OC)c(OC)c3)nc2-c2cc(OC)c(OC)c(OC)c2)cc1`, the growth is reported as 85% (inactive).
In the case of `CC(=O)Oc1ccc(Cl)cc1CN(C(C)=O)C1CCCCC1`, the growth is reported as 116% (inactive).
`COc1cc(-c2nn(-c3ccc(Br)cc3)cc2C(=O)O)ccc1O` was tested, and the growth was 89.5% (inactive).
For `COc1cc2nnc3c4cccnc4[nH]c3c2cc1OC`, the growth was 89.6% (inactive).
In the case of `CCNC(=O)Oc1ccc(/C(=C(\C)c2ccc(Cl)cc2)c2ccc(OCCN(CC)CC)cc2)cc1`, the growth is reported as 65.6% (inactive).
With `CCc1nc(N)nc(N)c1C#CC(C)c1cc(-c2ccnc(C)c2)c2oc(C)nc2c1` (stereo not drawn) the growth was 5.82% (active).
In the case of `CC1=C(O)C(=O)C(C(C#N)(C#N)C(C#N)C#N)C1` (stereo not drawn), the growth is reported as 92.4% (inactive).
`CN(C)c1ccc(NC(=O)c2ccc(/C=C/C(=O)c3ncc[nH]3)cc2)cc1` was tested, and the growth was 59.8% (inactive).
In the case of `CN(C)c1ccc(N=Nc2ccccn2)c(O)c1`, the growth is reported as 16.1% (inactive).
In the case of `O=C1C=CC(=O)N1c1ccc2c(c1)Cc1cc(F)ccc1-2`, the growth is reported as 101% (inactive).
For `CCCCn1cnc2c(Sc3c([N+](=O)[O-])ncn3C)nc(N)nc21`, the growth was 110% (inactive).
For `NC(CSC(c1ccccc1)(c1ccccc1)c1ccc(Cl)cc1)C(=O)O` (stereo not drawn), the growth was 8.79% (active).
With `Oc1ccc(N=Cc2ccccc2O)cc1` the growth was 92.3% (inactive).
`Clc1ccc2c(NCCNc3nc(N4CCCCC4)nc4ccccc34)ccnc2c1` was tested, and the growth was 54.3% (inactive).
With `CCN1CCN(c2nc(NCCCNc3ccnc4cc(Cl)ccc34)c3ccccc3n2)CC1` the growth was 64.3% (inactive).
In the case of `CCOC(=O)c1sc(Nc2ccc(Cl)cc2)nc1C`, the growth is reported as 19.3% (inactive).
With `CN1C(=O)C2(SCC(C(=O)NCc3ccccc3)N2C(=O)C2CCCCC2)c2ccccc21` (stereo not drawn) the growth was 91% (inactive).
`CSc1ccc(-c2ccccc(=O)c2O)cc1` was tested, and the growth was 21.9% (inactive).
With `CC(=O)c1cc2c(N)c(C(=O)Nc3cccc(F)c3C)sc2nc1C` the growth was 94.2% (inactive).
`COc1ccc2c(c1)C(=O)/C(=C/c1ccccn1)CC2` was tested, and the growth was 74.1% (inactive).
With `O=C(Cc1ccc(/C=C/C(=O)c2ncc[nH]2)cc1)Nc1ccccc1` the growth was 39.8% (inactive).
In the case of `COc1cccc2c1C(=O)c1c(O)c3c(c(O)c1C2=O)C[C@](O)(C(=O)CO)C[C@H]3O[C@@H]1C[C@@H](NC(=O)CCCN(C)C2(c3ccc(F)cc3)CC3CCC2C3)[C@H](O)[C@@H](C)O1` (stereo partly drawn), the growth is reported as -59.7% (active).
For `COc1cccc2c1C(=O)c1c(O)c3c(c(O)c1C2=O)C[C@](O)(C(=O)CO)C[C@H]3O[C@@H]1C[C@@H](NC(=O)CCCCCN(C)C2(c3ccc(F)cc3)CC3CCC2C3)[C@H](O)[C@@H](C)O1` (stereo partly drawn), the growth was 40.8% (inactive).

The molecules below were run on NCI-H226 lung in the same assay as above. Details: 10 µM unless noted.
`CN(C)C(=S)N=Nc1c(O)[nH]c2ccccc12` was tested, and the growth was 4.04% (active).
For `NC(N)=N/N=C(/c1ccccc1)c1ccc(F)cc1`, the growth was 8.06% (active).
In the case of `CC(=O)c1cc2c(N)c(C(=O)Nc3cccc4ccccc34)sc2nc1C`, the growth is reported as 81.3% (inactive).
With `O=c1ccccc(-c2ccc(Br)cc2)c1O` the growth was 18.2% (inactive).
`CCCCC(=O)OCC1OC(n2cnc3c(=S)nc[nH]c32)C(OC(=O)CCCC)C1OC(=O)CCCC` (stereo not drawn) was tested, and the growth was 31.4% (inactive).
For `CC/C=C\C[C@H]1C/C=C2/C(=O)C=C[C@H]2C/C=C\CCCC(=O)O1`, the growth was 40.5% (inactive).
With `CCNc1ncnc2c1cnn2C1CCCO1` (stereo not drawn) the growth was 94.2% (inactive).
With `C=C1C(=O)O[C@H]2[C@H]1CC/C(COC(=O)NCCc1ccc(OC)c(OC)c1)=C\CC[C@@]1(C)O[C@@H]21` the growth was 82.6% (inactive).
In the case of `O=C(Cc1ccc(/C=C/C(=O)c2ncc[nH]2)cc1)Nc1ccc(F)cc1`, the growth is reported as 61.3% (inactive).
In the case of `Clc1ccc2c(NCCCNc3nc(-n4ccnc4)nc4ccccc34)ccnc2c1`, the growth is reported as 90.4% (inactive).
`CCc1nc(N)nc(N)c1C#CC(C)c1ccc(-c2ccncc2)cc1Cl` (stereo not drawn) was tested, and the growth was 57.4% (inactive).
`Cc1cc2c3ccccc3ccc2[n+]2ccccc12` was tested, and the growth was 43.4% (inactive).
In the case of `COc1ccc(SC2c3ccc(C)cc3Oc3nc(N)c(C#N)c(N)c32)cc1` (stereo not drawn), the growth is reported as -63.9% (active).
In the case of `NC(=NC1C2CC3CC(C2)CC1C3)Nc1ccc(I)cc1` (stereo not drawn), the growth is reported as 84.7% (inactive).
`CC(=O)OCCC/C(=C/c1cc2ccccc2c2ccccc12)[N+](=O)[O-]` was tested, and the growth was -51.6% (active).
In the case of `COc1cc(C(=O)/C=C/c2cccnc2Nc2ccc(Cl)cc2)cc(OC)c1OC`, the growth is reported as -82.7% (active).
`CCOc1ccc(-n2nc(C(=O)Nc3cc(OC)c(OC)c(OC)c3)nc2-c2cc(OC)c(OC)c(OC)c2)cc1` was tested, and the growth was 78.1% (inactive).
In the case of `CC(=O)Oc1ccc(Cl)cc1CN(C(C)=O)C1CCCCC1`, the growth is reported as 96.3% (inactive).
In the case of `COc1cc(-c2nn(-c3ccc(Br)cc3)cc2C(=O)O)ccc1O`, the growth is reported as 91.7% (inactive).
In the case of `COc1cc2nnc3c4cccnc4[nH]c3c2cc1OC`, the growth is reported as 40.5% (inactive).
With `CCNC(=O)Oc1ccc(/C(=C(\C)c2ccc(Cl)cc2)c2ccc(OCCN(CC)CC)cc2)cc1` the growth was 76.7% (inactive).
For `CCc1nc(N)nc(N)c1C#CC(C)c1cc(-c2ccnc(C)c2)c2oc(C)nc2c1` (stereo not drawn), the growth was 44.7% (inactive).
In the case of `CC1=C(O)C(=O)C(C(C#N)(C#N)C(C#N)C#N)C1` (stereo not drawn), the growth is reported as 96.4% (inactive).
In the case of `CN(C)c1ccc(NC(=O)c2ccc(/C=C/C(=O)c3ncc[nH]3)cc2)cc1`, the growth is reported as 89.1% (inactive).
In the case of `CN(C)c1ccc(N=Nc2ccccn2)c(O)c1`, the growth is reported as 14.4% (inactive).
For `O=C1C=CC(=O)N1c1ccc2c(c1)Cc1cc(F)ccc1-2`, the growth was 99.3% (inactive).
For `CCCCn1cnc2c(Sc3c([N+](=O)[O-])ncn3C)nc(N)nc21`, the growth was 96% (inactive).
In the case of `NC(CSC(c1ccccc1)(c1ccccc1)c1ccc(Cl)cc1)C(=O)O` (stereo not drawn), the growth is reported as 47.2% (inactive).
`Oc1ccc(N=Cc2ccccc2O)cc1` was tested, and the growth was 113% (inactive).
`Clc1ccc2c(NCCNc3nc(N4CCCCC4)nc4ccccc34)ccnc2c1` was tested, and the growth was -8.68% (active).
With `CCN1CCN(c2nc(NCCCNc3ccnc4cc(Cl)ccc34)c3ccccc3n2)CC1` the growth was 60.4% (inactive).
With `CCOC(=O)c1sc(Nc2ccc(Cl)cc2)nc1C` the growth was 21.9% (inactive).
`CN1C(=O)C2(SCC(C(=O)NCc3ccccc3)N2C(=O)C2CCCCC2)c2ccccc21` (stereo not drawn) was tested, and the growth was 84.3% (inactive).
For `CSc1ccc(-c2ccccc(=O)c2O)cc1`, the growth was 16.1% (inactive).
For `CC(=O)c1cc2c(N)c(C(=O)Nc3cccc(F)c3C)sc2nc1C`, the growth was 88% (inactive).
In the case of `COc1ccc2c(c1)C(=O)/C(=C/c1ccccn1)CC2`, the growth is reported as 95.8% (inactive).
For `O=C(Cc1ccc(/C=C/C(=O)c2ncc[nH]2)cc1)Nc1ccccc1`, the growth was 87.7% (inactive).
In the case of `COc1cccc2c1C(=O)c1c(O)c3c(c(O)c1C2=O)C[C@](O)(C(=O)CO)C[C@H]3O[C@@H]1C[C@@H](NC(=O)CCCN(C)C2(c3ccc(F)cc3)CC3CCC2C3)[C@H](O)[C@@H](C)O1` (stereo partly drawn), the growth is reported as 65.2% (inactive).
For `COc1cccc2c1C(=O)c1c(O)c3c(c(O)c1C2=O)C[C@](O)(C(=O)CO)C[C@H]3O[C@@H]1C[C@@H](NC(=O)CCCCCN(C)C2(c3ccc(F)cc3)CC3CCC2C3)[C@H](O)[C@@H](C)O1` (stereo partly drawn), the growth was 59.3% (inactive).
